# Screening data: PubChem, National Center for Advancing Translational Sciences (NCATS)
# Tau FP inhib: inhibitors of human tau fibril formation; 280,000 compounds, 0.39% hits; K18 P301L tau heparin fibrillization, Alexa594 FP, 6 h; Potency, µM (titrated, usually from 57.7 µM), inactives show top-dose activity, negative = inhibition, most hits filed as inhibitors; P10636; also: potency is read from the fitted curve at half-maximal effect; nearly all actives have a fitted effect of over 55% in size
#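 Steps: dispense K18 P301L tau (15 uM plus 0.24 uM Alexa 594 tracer, final) in pH 7 sodium acetate; add compound; add heparin (20 uM final); incubate 6 hr, 37 C; add ThT (30 uM final); after 1 hr ambient, read FP.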
# Coupling enz: counter-screen for Giardia aldolase inhibitors: coupling enzyme system. coupling enzyme system counterscreen, AmpLite Red fluorescence. activity change, negative = inhibition, % at 58.2 µM, hits read low. 290,000 compounds, 0.67% hits; in the data active = activity change below about -30%
#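 Fluorescence at 525 nm excitation and 598 nm emission measured inhibition of the coupled detection system without aldolase. Compounds (at 57.5 uM final) were preincubated 10 min at room temperature with coupling enzyme reagent before a 20 min substrate/AmpLite Red step.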
# Tau fluor counter: counter-screen for tau fibril formation inhibitors; tau K18 P301L Alexa594 fluorescence, heparin fibrillization; Potency, µM (series often up to 57.7 µM), for inactives: at the highest dose activity change, negative = decrease; 280,000 compounds, 0.93% hits; AID 1463; also: potency is read from the fitted curve at half-maximal effect; nearly all actives have a fitted effect of over 55% in size
#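 Human K18 P301L tau (15 uM unlabeled plus 0.24 uM Alexa 594-labeled, final) in 100 mM sodium acetate pH 7 was mixed with compound and 20 uM heparin and incubated 6 hr at 37 C.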
# USP1-UAF1 inh: USP1/UAF1 (human) deubiquitinase inhibition. Potency, µM (top dose mostly 57.1 µM), inactives show at the highest dose activity change, negative = inhibition, most hits filed as inhibitors. AID 743255. recombinant USP1/UAF1, Ub-Rhodamine cleavage fluorescence. O94782. 390,000 compounds, 0.23% hits; also: potency is read from the fitted curve at half-maximal effect; nearly all actives have a fitted effect of over 60% in size
# Target sequence (O94782 whole entry, looked up): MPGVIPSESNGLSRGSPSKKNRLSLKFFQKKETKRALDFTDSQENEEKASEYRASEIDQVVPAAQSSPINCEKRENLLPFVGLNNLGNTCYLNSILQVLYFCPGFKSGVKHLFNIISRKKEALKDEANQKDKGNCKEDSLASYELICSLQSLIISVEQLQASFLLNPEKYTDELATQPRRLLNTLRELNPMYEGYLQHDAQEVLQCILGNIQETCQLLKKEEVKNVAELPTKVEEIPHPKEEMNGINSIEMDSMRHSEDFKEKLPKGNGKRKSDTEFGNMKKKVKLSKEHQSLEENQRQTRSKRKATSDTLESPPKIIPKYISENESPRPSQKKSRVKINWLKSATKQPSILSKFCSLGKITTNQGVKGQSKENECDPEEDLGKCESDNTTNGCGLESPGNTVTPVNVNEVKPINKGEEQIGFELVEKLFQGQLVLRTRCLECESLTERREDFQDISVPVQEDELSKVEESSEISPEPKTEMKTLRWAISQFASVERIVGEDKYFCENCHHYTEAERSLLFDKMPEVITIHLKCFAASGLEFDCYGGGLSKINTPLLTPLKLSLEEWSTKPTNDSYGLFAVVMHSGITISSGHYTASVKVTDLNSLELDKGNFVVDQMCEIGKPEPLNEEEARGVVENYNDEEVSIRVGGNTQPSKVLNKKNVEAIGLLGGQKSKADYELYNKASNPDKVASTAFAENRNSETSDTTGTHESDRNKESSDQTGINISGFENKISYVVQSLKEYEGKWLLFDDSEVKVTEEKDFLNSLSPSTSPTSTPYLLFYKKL
#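 Step one: compound is pinned into 1nM USP1/UAF1 in HEPES pH 7.8 buffer with TCEP. Step two: 15 min room-temperature incubation. Step three: Ub-Rho (150nM final) starts cleavage, tracked by fluorescence over six one-minute reads.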
# Tau fibril ThT: tau fibrillization inhibition (ThT binding) | P10636 | recombinant tau K18 P301L (four-repeat tau fragment), heparin-induced fibrillization, ThT fluorescence | Potency, µM (titrated, usually from 57.4 µM), for inactives: at the top dose activity, negative = inhibition, most hits filed as inhibitors | 270,000 compounds, 2.1% hits | AID 1460; also: potency is read from the fitted curve at half-maximal effect; nearly all actives have a fitted effect of over 55% in size
#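 K18 P301L tau (15 uM + 0.24 uM Alexa 594-tagged), heparin 20 uM, NaOAc pH 7, 6 h 37 C; ThT 30 uM, 1 h RT, ex 450/em 510 nm.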
# An asterisk follows results filed as active; ? = inconclusive; · = no result shown; ! = repeats disagree; [ ] = remark or other dose. Compounds with a hit are over-represented: about 2.3% of the library has one in this group of screens. Unless noted, calls follow the shape of the dose curve; as a rule, active = well fitted curve in the direction sought with a large enough effect; inconclusive = small, poorly fitted or top-dose-only effect, or another doubt; inactive = no such curve, though single readings can be large; an effect the other way counts as inactive or inconclusive. % is scaled to controls: 0 for no effect and ±100 for the full control effect.
SMILES,Tau FP inhib,Coupling enz,Tau fluor counter,USP1-UAF1 inh,Tau fibril ThT
CC1=CC(=O)C(C(C)C)=C/C1=N/OS(=O)(=O)c1ccccc1,?,-73.1*,?,-1.4%,14.1µM*
Cc1cc(C)c2c(=O)cc(CSc3nnc(-c4ccccc4)n3C)[nH]c2c1,4.1%,·,0.5%,-1.8%,2.3%
COc1ccc(C)cc1NC(=O)C1CCN(S(=O)(=O)c2ccc3[nH]c(=O)oc3c2)CC1,-8.1%,·,-8.3%,-15.2%,2.1%
O=[N+]([O-])c1cc(CN2CCCC2)c2cccnc2c1O,-13.9%,-35.1*,-23.5%,-21.5%,15.8µM*
COc1ccc2cc3c(N)c(C(=O)N4CCCC4)sc3nc2c1,5.4%,-0.9,?,-9.0%,11.2µM*
COc1ccc(C(=O)c2oc3ccccc3c2NC(C)=O)cc1,-10.8%,3.8,-12.5%,-6.9%,-9.9%
COC(=O)C1=C(C)N(Cc2ccco2)C(=O)/C1=C\c1ccc([N+](=O)[O-])cc1,?,-0.8,?,-19.0%,12.6µM*
Cc1ccc(-c2nnc(Nc3ccc(O)cc3)c3ccccc23)cc1S(=O)(=O)NC(C)(C)CO,9.3%,·,?,-10.0%,-15.6%
CCOc1ccccc1CNC(=O)CN1C(=O)c2cccnc2Oc2ccc(C)cc21,-4.7%,·,-3.5%,-24.8%,-9.0%
N#CC1=C(N)SC(N)=C(C#N)C1c1c(Cl)cccc1Cl,-9.1%,-51.2*,-18.1%,?,?
CCN(CC)S(=O)(=O)c1ccc2[nH]cc(C(=O)NCCC3=CCCCC3)c(=O)c2c1,11.2µM*,-5.0,?,-22.7%,7.4%
CC(C)C[C@H](NC(=O)c1nc[nH]c1C(=O)N[C@@H](CC(C)C)C(=O)OC(C)(C)C)C(=O)OC(C)(C)C,-12.9%,-16.2,-22.0%,-6.8%,-12.3%
O=C(O)c1cccc(NC2=C(Cl)C(=O)c3ccccc3C2=O)c1,25.1µM*,-19.5,3.98µM*[quencher],?,2.82µM*
Oc1c(Br)cc(Br)cc1C=Nc1ccc2c(c1)OCO2,?,-3.2,-7.2%,?,20µM*
Cc1c(NC(=O)Nc2ccc(Br)cc2F)sc2nc3n(c(=O)c12)CCC(C)CC3 (configuration not stated),8.4%,·,-24.1%,?,2.0%
CCOC(=O)C(NC(=O)CC)(Nc1ccccc1)C(F)(F)F (configuration not stated),-5.6%,-2.1,-8.6%,-4.1%,?
COC(=O)c1ccc(NC(=O)NC(C)c2c(-n3cccc3)sc(C)c2C)cc1 (configuration not stated),17.8µM*,·,?,-22.8%,-1.6%
COc1cc(NS(=O)(=O)c2ccc(NC(=O)c3ccccc3C(=O)O)cc2)nc(OC)n1,-2.2%,·,0.6%,-19.4%,-4.4%
CC(=O)c1c(C)n(-c2ccc(C)cc2)c2ccc(OC(=O)COc3ccccc3)cc12,-2.0%,·,-12.6%,-21.1%,?
O=C(Cc1nc2ccccc2[nH]c1=O)c1ccccc1,3.5%,-2.3,-8.2%,31.6µM*,?
Cc1cc(N2CCCCC2)nc2ccc(NC(=O)/C=C/c3ccccc3OC(C)C)cc12,13.0%,·,7.08µM*[quencher],?,?
NS(=O)(=O)c1ccc(N=Nc2c[nH]c(=O)c(O)c2)cc1,?,-37.5*,?,28.2µM*,2.51µM*
CCN(c1ccccc1)S(=O)(=O)c1nnc(NC(=O)COc2ccc(OC)cc2)s1,-1.4%,·,-8.8%,3.1%,?
CCOC(=O)Cc1ccc(NC(=O)n2ncc3cc(Cl)ccc32)cc1,6.6%,·,-15.5%,4.6%,?
CCCCNC(=O)Cn1nc(Cc2ccncc2)c2ccccc2c1=O,·,5.5,·,-17.3%,·
SMILES,Tau FP inhib,Coupling enz,Tau fluor counter,USP1-UAF1 inh,Tau fibril ThT
Cc1ccc(C)c(-n2c(SCC(=O)NCC3CCCO3)nnc2-c2ccoc2C)c1 (configuration not stated),28.2µM*,9.9,-15.1%,-22.3%,?
COc1ccc(C(=O)NCCn2cc(SCC(=O)Nc3ccc(C)cc3)c3ccccc32)cc1,-15.0%,·,?,-9.8%,?
CCOC(=O)c1c(C)[nH]c(/C(C)=N/O)c1C,2.1%,-0.7,2.3%,-3.4%,10.5%
CCc1ccc(CNC(=O)c2ccc(CSc3nc4ccncc4n3Cc3ccc(OC)cc3)cc2)cc1,0.3%,·,-27.1%,1.3%,0.7%
Cn1cc([N+](=O)[O-])c(C(=O)Nc2nc(-c3ccc(Cl)cc3)cs2)n1,7.0%,-3.0,12.6µM*[quencher],-17.6%,?
O=C(Cc1cccs1)N1CCN(c2ccc([N+](=O)[O-])cc2)CC1,-2.2%,4.4,-16.7%,-6.1%,3.55µM*
O=C1S/C(=C\C=C\c2ccco2)C(=O)N1c1ccccc1,?,1.9,?,0.6%,14.1µM*
Oc1c(Cl)cc(CN2CCCCC2)c2cccnc12,·,-15.9,·,·,·
O=C(Nc1ccccc1)c1cc2c(-c3ccccc3)nn(-c3ccccc3)c2s1,20µM*,·,?,?,-1.1%
O=C(COC(=O)c1ccc2c(c1[N+](=O)[O-])C(=O)c1ccccc1C2=O)NC1CC1,-5.2%,-33.3*,?,-14.0%,10µM*
Cc1ccccc1NC(=O)c1sc2nc(-c3ccncc3)ccc2c1N,13.3%,·,10µM*[quencher],-33.3%,5.01µM*
CCCCCS(=O)(=O)CCCCCCCCCCn1c(-c2ccc(O)cc2)c(C)c2cc(O)ccc21,?,1.9,7.94µM*[quencher],·,?
COc1cccc(Cn2c(=O)cc(C)c3c(C)nn(C)c32)c1,1.7%,·,-9.8%,-30.4%,?
CCCCOC(=O)c1ccc(NC(=O)Cn2nnc3sc4c(c3c2=O)CCCC4)cc1,?,·,?,-21.8%,1.4%
O=C(Cn1nc(Cc2ccncc2)c2ccccc2c1=O)N1CCc2ccccc2C1,-9.1%,-25.4,-6.3%,28.2µM*,-6.2%
COc1ccc(OC)c(NC(=O)C2=C(C)C(=O)OC23CCN(C(C)C)CC3)c1,?,·,?,-2.3%,?
Cc1ccc(-c2nn(-c3ccccc3)cc2C(=O)Nc2ccc(C(=O)O)cc2)cc1,3.2%,-0.5,-9.9%,?,11.5%
CCN1C(=O)c2ccccc2Sc2ccc(NC(=O)Nc3cccc([N+](=O)[O-])c3C)cc21,15.8µM*,·,?,?,0.7%
CCN1C(=O)c2ccccc2Sc2ccc(NC(=O)Nc3ccccc3OC)cc21,?,·,?,-21.6%,7.4%
CC(=O)N1CCN(c2ccc(Nc3ncnc4c3oc3ccccc34)cc2)CC1,3.4%,-6.3,?,-5.0%,4.47µM*
O=C1C=C(Nc2cccnc2)c2ccccc2C1=O,·,·,·,14.1µM*,·
Cc1cc(/C=N/NC(=O)c2ccncc2)c(C)n1-c1ccccc1,-0.8%,-4.2,-10.8%,11.7%,-16.0%
CCOc1cc(/C=C2\N=C(SCC)SC2=O)cc([N+](=O)[O-])c1OC(C)=O,-10.0%,-2.1,?,-12.5%,3.98µM*
O=C(CCN1CCN(c2ccccc2)CC1)N/N=C/c1ccc(O)c(O)c1O,-1.9%,-40.0*,2.1%,-22.9%,7.2%
COc1cc(Cl)c(NC2=CC(=O)C(=O)c3ccccc32)c(OC)c1,·,·,·,28.2µM*,·
SMILES,Tau FP inhib,Coupling enz,Tau fluor counter,USP1-UAF1 inh,Tau fibril ThT
Cc1ccc(NC(=O)C(OC(=O)c2ccc(F)cc2)c2ccccc2)cc1Cl (configuration not stated),?,-2.1,?,-22.2%,-0.9%
COc1ccc(/C=N/NC(=O)Cc2csc(Nc3cccc(C(F)(F)F)c3)n2)cc1C,?,-1.0,17.8µM*[quencher],-18.0%,?
O=C1/C(=C/Nc2ccc3c(c2)OCO3)CCc2ccccc21,?,-40.0*,7.94µM*[quencher],?,1.58µM*
Fc1ccc(Nc2nc(SCc3cccc(F)c3)nc3ccccc23)cc1,14.1µM*,·,?,-10.0%,28.8%
COC(=O)c1ccccc1NC(=O)c1ccc2c(c1)CCN2S(=O)(=O)c1ccc(Cl)cc1,-9.0%,·,-16.9%,-15.3%,-0.4%
Cc1cc(-c2ccccc2)nc2c(Br)c(=O)[nH]n12,?,6.2,-17.1%,-24.5%,10µM*
